According to PubChem BioAssay (NCATS):
Inconclusive results are not listed. Calls of active or inactive are those of the source. Calls follow the shape of the dose curve; as a rule, active = well fitted curve in the direction sought with a large enough effect; inconclusive = small, poorly fitted or top-dose-only effect, or another doubt; inactive = no such curve, though single readings can be large; an effect the other way counts as inactive or inconclusive.

What was measured:
[1] = biological target: Glutathione peroxidase 1 (Homo sapiens) (UniProt P07203); experiment: Primary qHTS Assay for Inhibitors of Recombinant Selenoprotein Glutathione Peroxidase 1 (GPX1) (AID 1845191); details: recombinant GPX1, GR-coupled NADPH fluorescence, 15 min; series mostly up to 27.7 µM; also: nearly all actives have a fitted effect of over 65% in size
In short: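 GR-coupled assay: compounds preincubated 30 min at room temperature with GPX1, then reaction started with CHP; final 10 nM GPX1, 1 mM GSH, 0.5 mM CHP, 0.5 mM NADPH, 100 nM GR, 0.01% BSA, pH 7.5 Tris buffer. NADPH fluorescence (340/450 nm) read at 0 and 15 min.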

[2] = biological target: Phospholipid hydroperoxide glutathione peroxidase GPX4 (Homo sapiens) (UniProt P36969); experiment: Primary qHTS Assay for Inhibitors of Recombinant Selenoprotein Glutathione Peroxidase 4 (GPX4) (AID 1845192); details: recombinant GPX4, GR-coupled NADPH fluorescence, 15 min; series mostly up to 27.8 µM; also: nearly all actives have a fitted effect of over 65% in size; as to activity change, negative = inhibition: % is scaled to controls: 0 for no effect and ±100 for the full control effect
In short: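 GR-coupled assay: recombinant GPX4 preincubated 30 min with compound at room temperature; final 200 nM GPX4, 1 mM GSH, 0.5 mM cumene hydroperoxide, 0.5 mM NADPH, 100 nM GR, 0.01% BSA, pH 7.5 Tris. NADPH fluorescence (340/450 nm) read at 0 and 15 min.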

[3] = biological target: Luciferin 4-monooxygenase (Photinus pyralis) (UniProt P08659); experiment: Primary firefly luciferase (FLuc) qHTS assay for identification of artifact compounds. (AID 1845220); details: purified firefly luciferase, luminescence, 5 min; series mostly up to 54.1 µM; also: nearly all actives have a fitted effect of over 60% in size; also: potency is read from the fitted curve at half-maximal effect;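 as to activity change, negative = inhibition: plate controls were DMSO vehicle for no effect and no enzyme for full effect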
In short: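 D-luciferin and ATP (10 uM each, final) in Tris acetate buffer pH 7.6 were incubated with compounds for 15 min at room temperature. The reaction was started with 10 nM Photinus pyralis luciferase and luminescence read after 5 min. Percent inhibition was fitted to a 4-parameter Hill equation.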

[4] = Primary fluorescence-based thiol-reactive (MSTI) qHTS assay for identification of artifact compounds. (AID 1845221); details: MSTI thiol-reactivity probe, 1 h; series mostly up to 53.8 µM; also: nearly all actives have a fitted effect of over 65% in size; also: potency is read from the fitted curve at half-maximal effect;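 as to activity change, negative = thiol reactive: thiol-reactive compounds lower the probe fluorescence signal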
In short: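 MSTI probe at 4 uM final in 2% DMSO/PBS pH 7.4; compounds, 1 h at room temperature in dark. Fluorescence Ex/Em 525/598 nm, normalised to Acetyl-MSTI and MSTI, fitted to 4-parameter Hill.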

[5] = test system: Nanoluciferase (engineered Oplophorus gracilirostris luciferase); experiment: Primary Nanoluciferase (NLuc) qHTS assay for identification of artifact compounds. (AID 1845222); details: NLuc-conditioned medium, Nano-Glo luminescence, 5 min; series mostly up to 54.1 µM;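 also: 0% = DMSO and -100% = no enzyme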
In short: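 Diluted conditioned medium from NLuc-expressing S16 cells treated with compounds for 15 min at room temperature, then Nano-Glo substrate added; luminescence read after 5 min. Percent inhibition versus no-enzyme and DMSO controls fitted to 4-parameter Hill equation.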

Sequence of Glutathione peroxidase 1 (Homo sapiens) (P07203 whole entry, looked up): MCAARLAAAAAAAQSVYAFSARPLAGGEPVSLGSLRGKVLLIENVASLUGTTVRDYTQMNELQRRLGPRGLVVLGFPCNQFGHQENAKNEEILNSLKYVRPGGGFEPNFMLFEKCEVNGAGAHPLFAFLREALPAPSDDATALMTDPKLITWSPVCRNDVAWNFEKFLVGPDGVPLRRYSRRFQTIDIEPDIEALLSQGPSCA
Sequence of Phospholipid hydroperoxide glutathione peroxidase GPX4 (Homo sapiens) (P36969 whole entry, looked up): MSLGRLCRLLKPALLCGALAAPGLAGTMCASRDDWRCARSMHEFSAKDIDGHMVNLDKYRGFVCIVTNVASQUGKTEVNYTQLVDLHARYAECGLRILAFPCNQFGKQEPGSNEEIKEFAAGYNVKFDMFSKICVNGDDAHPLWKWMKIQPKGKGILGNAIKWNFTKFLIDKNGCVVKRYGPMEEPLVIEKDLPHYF

C=C1C[C@H](O)[C@@H](O)[C@@]2(C)C1[C@@H](O)[C@H]1OC(=O)C3[C@@H](C)[C@@H](O)[C@H](O)C2[C@]31C (some centres not stated)
inactive: Potency [1] | Potency [2] | Potency [3] | Potency [4]

C=C[C@H]1[C@H](O[C@@H]2O[C@H](CO)[C@@H](O)[C@H](O)[C@H]2O)OC=C(C(=O)OC)[C@H]1CCO
inactive: Potency [1] | Potency [2] | Potency [3]

CC(=O)/C=C/[C@H]1[C@](C)(O)[C@@H](O)[C@H](O)C2C(C)(C)CCC[C@@]21C (some centres not stated)
inactive: Potency [1] | Potency [2] | Potency [3] | Potency [4]

Cc1c(NC(=O)N2CCOCC2)ccc2c1c1ccccc1n2C(C)C
inactive: Potency [1] | Potency [2] | Potency [3]

O=C(O)c1cc(O[C@@H]2O[C@H](CO)[C@@H](O)[C@H](O)[C@H]2O)ccc1O
inactive: Potency [1] | Potency [2] | Potency [3]

CC(C(=O)Nc1cc(C#N)ccc1CCCC(=O)O)c1ccc(F)c2ccccc12 (configuration not stated)
inactive: Potency [1] | Potency [2] | Potency [3] | Potency [4]

COc1cc(-c2ccc(O)cc2)c(OC)c(O)c1C1=CC(=O)OC1CC(=O)O (configuration not stated)
inactive: Potency [1] | Potency [2] | Potency [3] | Potency [4]

Cn1cc(-c2c[nH]c3ncnc(N4CCOCC4)c23)cn1
inactive: Potency [1] | Potency [2] | Potency [3] | Potency [4]

CCC(C)/C=C(C)/C=C/C1=CC2=C(Cl)C(=O)C(C)(OC(C)=O)C(=O)C2=CN1C(CCC(=O)O)C(=O)O (configuration not stated)
inactive: Potency [1] | Potency [2] | Potency [3]
active: Potency [4] 367 nM

O=C(CCc1ccccc1)c1c(O)c([C@@H]2O[C@H](CO)[C@@H](O)[C@H](O)[C@H]2O)c(O)c([C@@H]2O[C@H](CO)[C@@H](O)[C@H](O)[C@H]2O)c1O
inactive: Potency [1] | Potency [2] | Potency [3]

CC[C@H](C)[C@H](NC(=O)[C@H](Cc1ccc(O)cc1)NC(=O)[C@@H](N)C(C)C)C(=O)N[C@@H](Cc1cnc[nH]1)C(=O)N1CCC[C@H]1C(=O)N[C@@H](Cc1ccccc1)C(=O)O
inactive: outcome [1] inactive [at 4.49 µM] | activity change, negative = inhibition [2] 4.63% [at 4.52 µM] | outcome [3] inactive [at 6.45 µM] | activity change, negative = thiol reactive [4] 19.3% [at 6.41 µM]

C=C1CCC2[C@@](C)(C(=O)O)CCC[C@@]2(C)[C@@H]1CCc1ccoc1 (some centres not stated)
inactive: Potency [1] | Potency [2] | Potency [3] | Potency [4]

C=C(C(=O)O)[C@@H]1CC[C@@]2(C)CC[C@@H](O)C(=C)C2C1 (some centres not stated)
inactive: Potency [1] | Potency [2] | Potency [3]
active: Potency [4] 23800 nM

C=C1CCC2[C@](C)(CO)CCC[C@@]2(C)[C@@H]1CCC1=CCOC1=O (some centres not stated)
inactive: Potency [1] | Potency [2] | Potency [3] | Potency [4] | Potency [5]

C[C@@H]1O[C@@H](O[C@H]2[C@@H]3C=CO[C@@H](O[C@@H]4O[C@H](CO)[C@@H](O)[C@H](O)[C@H]4O)[C@@H]3[C@@]3(CO)O[C@@H]23)[C@H](O)[C@H](OC(=O)/C=C/c2ccc(O)c(O)c2)[C@H]1O
inactive: Potency [1] | Potency [2] | Potency [3] | Potency [5]
active: Potency [4] 562 nM

CC1(C)CC[C@]2(C(=O)O)[C@H](O)C[C@]3(C)C(=CCC4[C@@]5(C)CC[C@H](O[C@@H]6OC[C@@H](O)[C@H](O)[C@H]6O)[C@@](C)(C(=O)O)C5CC[C@]43C)[C@@H]2C1 (some centres not stated)
inactive: Potency [1] | Potency [2] | Potency [3] | Potency [4] | Potency [5]

CC(=O)c1[nH]cc(CCC(=O)O)c1CC(=O)O
inactive: Potency [1] | Potency [2] | Potency [3] | Potency [4] | Potency [5]

CC1=CC(=O)CC(C)(C)C1CO[C@@H]1O[C@H](CO)[C@@H](O)[C@H](O)[C@H]1O (some centres not stated)
inactive: Potency [1] | Potency [2] | Potency [3] | Potency [4] | Potency [5]

COc1cc(/C=C/C(=O)O)ccc1O[C@@H]1O[C@H](CO)[C@@H](O)[C@H](O)[C@H]1O[C@@H]1OC[C@](O)(CO)[C@H]1O
inactive: Potency [1] | Potency [2] | Potency [3] | Potency [4] | Potency [5]

c1ccc2c(Nc3nnc(-c4ccncc4)s3)cccc2c1
active: Potency [3] 7.57 µM
inactive: Potency [1] | Potency [2] | Potency [4] | Potency [5]

C=C1CCc2occ(C)c2[C@H]2[C@H]1[C@@]13O[C@@]1(C[C@@H](C)[C@H]3OC(C)=O)[C@H]1O[C@@]21C
inactive: Potency [1] | Potency [2] | Potency [3] | Potency [4] | Potency [5]

COc1ccc(NC(=O)c2ccc(-c3ccc(C(N)=O)cc3C)cc2)cc1N1CCN(C)CC1
inactive: Potency [1] | Potency [2] | Potency [3] | Potency [4]

CC(=O)O[C@@H]1C(O)C[C@@]2(C)C(CC[C@@H](C)C23Cc2c(O)cc4c(c2O3)CNC4=O)C1(C)C (some centres not stated)
inactive: Potency [1] | Potency [2] | Potency [3] | Potency [4] | Potency [5]
